Measured values taken from PubChem BioAssay (NCATS).
A number with no mark means an inactive call. Records with an inconclusive call do not appear. Activity calls are given as the source filed them. Unless noted, calls come from the whole dose curve; as a rule, active = well fitted curve in either direction with a large enough effect (not every such curve was filed as active); inconclusive = small, poorly fitted or top-dose-only effect, or another doubt; inactive = flat fitted curve, though single readings scatter.

Experiments:
[1] = molecular target: Lysosomal acid glucosylceramidase (Homo sapiens) (UniProt P04062); assay: Glucocerebrosidase-p2 (AID 348; in the data active = potency below about 10 µM; note: potency is the fitted concentration of half-maximal effect); details: purified GBA, blue fluorogenic substrate, 40 min
Outline: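 Normal human glucocerebrosidase (0.2 nM) with blue fluorogenic substrate (80 uM final) in citrate/phosphate pH 5.9 with 10mM sodium taurocholate, 0.01% tween-20; 40 min RT, NaOH/glycine stop; fluorescence Ex 365/Em 440; AC50 from a titration from 0.6 nM upwards.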

[2] = AP1 Signaling Pathway (AID 357); details: ME-180 AP-1-bla reporter, EGF-induced, beta-lactamase ratio, 5 h; at 7.69 µM (top of the series) unless noted;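 note: ME-180 reporter cells stimulated with EGF at its EC50 level; % is set by controls: 0 for no effect and ±100 for the full control effect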
Outline: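 Modulation of EGF-driven AP-1 transcription was assessed with a beta-lactamase reporter in ME-180 cells. Compound and EC50 EGF were co-incubated 5 hours at 37 °C before 2.5-hour CCF4 loading at room temperature and dual-emission reading.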

[3] = NFAT Signaling Pathway (AID 444); details: Jurkat NFAT-bla M1, carbachol, beta-lactamase ratio, 5 h; at 7.69 µM (top of the series) unless noted;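 note: carbachol stimulus at about its EC50 of 1 µM final; % is set by controls: 0 for no effect and ±100 for the full control effect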
Outline: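 Read-out: CCF4 FRET ratio (460 nm/530 nm) after 1 h RT dye loading, used for %activity and AC50 from titration series. Cells: Jurkat NFAT-β-lactamase/M1 line, treated with compound plus 1 uM carbachol for 5 h, 37 °C.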

[4] = Stat Signaling Pathway (AID 446); details: ME-180 (cervical carcinoma) SIE beta-lactamase reporter, IL-6 stimulated, 5 h; at 7.69 µM (top of the series) unless noted;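 note: ME-180 cervical cancer cells given 40 pM IL-6 alongside compound; SIE-controlled beta-lactamase reporter measured as 460/530 nm FRET emission ratio; % is set by controls: 0 for no effect and ±100 for the full control effect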
Outline: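 FRET read-out (405 nm excitation, 460/530 nm emission) of a beta-lactamase reporter under a STAT-inducible element in ME-180 cervical carcinoma cells. Cells with compound receive 40 pM IL-6 for 5 h. Values are normalised to AC90 stimulation and AC90 JAK-inhibitor controls.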

[5] = molecular target: Glucocorticoid receptor (Homo sapiens) (UniProt P04150); assay: GR-EFC Redistribution (AID 451; calls by dose curve; note: potency is the fitted concentration of half-maximal effect); details: CHO-K1 GR-EFC translocation, beta-gal luminescence, 2 h
Outline: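 Translocation of GR-ED fusion to nuclear EA restores b-gal, read by luminescence after 1 h room-temperature detection. Engineered CHO-K1 biosensor cells, 1,000/well, exposed 2 h at 37 C to titrations up to 46 uM final.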

[6] = molecular target: Mitogen-activated protein kinase 10 (Mus musculus) (UniProt Q61831); assay: JNK3 AlphaScreen Assay (AID 530); details: JNK3 lysate, c-Jun phosphorylation; series mostly up to 57.1 µM;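 note: kinase came from lysate of stimulated human HepG2 cells; signal reports phosphorylation of biotinylated GST-cJun 1-79 at Ser73 with 10 µM ATP; % is set by controls: 0 for no effect and ±100 for the full control effect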
Outline: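 Kinase buffer: 20 mM Tris-HCl pH 7.6, 10 mM MgCl2, 1 mM DTT, 0.1 mM Na3VO4, 0.01% Tween-20; ATP 10 uM. Substrate biotin-GST-cJun(1-79), enzyme from activated HepG2 lysates. Detection by Ser73 phospho-antibody AlphaScreen.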

[7] = molecular target: 3',5'-cyclic-AMP phosphodiesterase 4B (Homo sapiens) (UniProt Q07343); assay: qHTS Assay for Inhibitors of PDE-IV (AID 607; active = well fitted activation curve with a large enough effect in the main read-out, with a control signal flat, not every such curve was filed as active; note: % of control where 0% means no effect); details: HEK293 ACTOne CNG channel cells, membrane potential fluorescence; series mostly up to 22.9 µM
Outline: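 Cell-based read-out of cAMP via a modified cyclic nucleotide-gated channel and membrane potential dye (535/590 nm) in HEK293 cells expressing PDE4 endogenously. Compounds tested up to 22.9 uM final; 100 uM RO 20-1724 reference.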

[8] = Primary qHTS for small molecule stabilizers of the endoplasmic reticulum resident proteome: Secreted ER Calcium Modulated Protein (SERCaMP) assay (AID 1508630; active = well fitted curve in the direction sought with a large enough effect; an effect the other way counts as inactive or inconclusive; note: % is set by controls: 0 for no effect and ±100 for the full control effect); details: SH-SY5Y GLuc-SERCaMP (Gaussia luciferase released on ER calcium loss) secretion, thapsigargin, luminescence; series mostly up to 38.4 µM
Outline: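 The SH-SY5Y reporter protocol was run at 3 concentrations up to 38.3 uM (primary) or 11 concentrations (follow-up): 16 h compound, 100 nM thapsigargin for 4 h, then extracellular luciferase luminescence.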

[9] = molecular target: Cytochrome P450 3A4 (Homo sapiens) (UniProt P08684); assay: qHTS Assay for Inhibitors and Substrates of Cytochrome P450 3A4 (AID 884; active = well fitted curve in the direction sought with a large enough effect; an effect the other way counts as inactive or inconclusive; note: nearly all actives have a fitted effect of over 50% in size; note: potency is the fitted concentration of half-maximal effect); details: recombinant CYP3A4, Luciferin-PPXE luminescence; series mostly up to 57.1 µM
Outline: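 Luminescent readout of luciferin produced by CYP3A4 (20 nM) dealkylation of Luciferin-PPXE, 25 uM (its KM). NADPH-driven reaction ran 60 min at RT after 10 min compound preincubation; data scaled to 57 uM ketoconazole as 100% inhibition.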

[10] = molecular target: Glucocorticoid receptor (Homo sapiens) (UniProt P04150); assay: GR-GFP Redistribution (AID 450;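 active = compounds whose dose series gives a full or clear partial fitted curve of increased nuclear translocation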; note: potency is the fitted concentration of half-maximal effect); details: U2OS GR-GFP nuclear translocation, laser cytometry, 2 h
[11] = molecular target: Cytochrome P450 3A4 (Homo sapiens) (UniProt P08684); assay: qHTS Assay for Activators of Cytochrome P450 3A4 (AID 885; active = well fitted curve in the direction sought with a large enough effect; an effect the other way counts as inactive or inconclusive; note: nearly all actives have a fitted effect of over 65% in size; note: potency is the fitted concentration of half-maximal effect); details: recombinant CYP3A4, Luciferin-PPXE luminescence, 60 min; series mostly up to 57.1 µM
Outline: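 Luminescent readout of luciferin formed from 25 uM Luciferin-PPXE (KM level) by 20 nM CYP3A4 in 200 mM KPO4, with 60 min NADPH-driven reaction at room temperature after 10 min compound exposure. Ketoconazole (57 uM) defined 100% inhibition.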

[12] = molecular target: Cytochrome P450 2D6 (Homo sapiens) (UniProt P10635); assay: qHTS Assay for Inhibitors and Substrates of Cytochrome P450 2D6 (AID 891; active = well fitted curve in the direction sought with a large enough effect; an effect the other way counts as inactive or inconclusive; note: potency is the fitted concentration of half-maximal effect; nearly all actives have a fitted effect of over 60% in size); details: recombinant CYP2D6, luciferin-ME EGE luminescence; series mostly up to 57.1 µM
Outline: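 Luminescent read-out of luciferin formed by 5 nM human CYP2D6 demethylating 30 uM Luciferin-ME EGE (Km level) over 60 min at room temperature after NADPH regeneration addition. Data normalized to full inhibition by 1.43 uM quinidine.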

Chain of Cytochrome P450 3A4 (Homo sapiens) (P08684 whole entry, looked up): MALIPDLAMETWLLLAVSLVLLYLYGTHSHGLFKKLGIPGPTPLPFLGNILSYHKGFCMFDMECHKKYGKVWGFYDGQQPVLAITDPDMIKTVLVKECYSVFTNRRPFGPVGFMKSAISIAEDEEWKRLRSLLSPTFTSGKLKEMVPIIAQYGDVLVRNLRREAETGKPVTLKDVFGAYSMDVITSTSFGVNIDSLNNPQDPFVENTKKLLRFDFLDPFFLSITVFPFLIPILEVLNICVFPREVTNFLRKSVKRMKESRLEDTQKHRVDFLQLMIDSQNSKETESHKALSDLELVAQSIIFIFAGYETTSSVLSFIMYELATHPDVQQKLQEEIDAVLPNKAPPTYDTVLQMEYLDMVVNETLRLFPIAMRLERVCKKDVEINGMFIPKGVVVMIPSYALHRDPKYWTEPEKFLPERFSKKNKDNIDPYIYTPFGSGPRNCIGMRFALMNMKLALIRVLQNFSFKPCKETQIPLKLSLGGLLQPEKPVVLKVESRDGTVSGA
Chain of 3',5'-cyclic-AMP phosphodiesterase 4B (Homo sapiens) (Q07343 whole entry, looked up): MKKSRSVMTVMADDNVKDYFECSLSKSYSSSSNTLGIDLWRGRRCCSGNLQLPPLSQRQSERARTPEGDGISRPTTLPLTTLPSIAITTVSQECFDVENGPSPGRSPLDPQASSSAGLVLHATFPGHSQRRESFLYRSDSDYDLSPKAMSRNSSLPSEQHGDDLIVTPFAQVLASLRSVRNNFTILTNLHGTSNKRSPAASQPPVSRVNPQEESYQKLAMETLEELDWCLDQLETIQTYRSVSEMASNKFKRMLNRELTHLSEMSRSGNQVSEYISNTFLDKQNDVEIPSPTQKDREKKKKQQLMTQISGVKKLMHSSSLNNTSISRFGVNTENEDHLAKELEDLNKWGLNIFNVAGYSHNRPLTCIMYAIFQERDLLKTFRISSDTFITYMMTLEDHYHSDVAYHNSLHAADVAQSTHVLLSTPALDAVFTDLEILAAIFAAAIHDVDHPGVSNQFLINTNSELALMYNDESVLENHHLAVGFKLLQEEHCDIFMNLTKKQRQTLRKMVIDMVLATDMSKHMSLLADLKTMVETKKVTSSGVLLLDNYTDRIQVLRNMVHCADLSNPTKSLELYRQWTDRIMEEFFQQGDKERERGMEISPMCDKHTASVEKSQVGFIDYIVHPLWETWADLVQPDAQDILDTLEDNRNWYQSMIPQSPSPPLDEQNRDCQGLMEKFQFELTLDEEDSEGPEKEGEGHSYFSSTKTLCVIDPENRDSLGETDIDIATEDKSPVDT
Chain of Glucocorticoid receptor (Homo sapiens) (P04150 whole entry, looked up, the tested form may be a part): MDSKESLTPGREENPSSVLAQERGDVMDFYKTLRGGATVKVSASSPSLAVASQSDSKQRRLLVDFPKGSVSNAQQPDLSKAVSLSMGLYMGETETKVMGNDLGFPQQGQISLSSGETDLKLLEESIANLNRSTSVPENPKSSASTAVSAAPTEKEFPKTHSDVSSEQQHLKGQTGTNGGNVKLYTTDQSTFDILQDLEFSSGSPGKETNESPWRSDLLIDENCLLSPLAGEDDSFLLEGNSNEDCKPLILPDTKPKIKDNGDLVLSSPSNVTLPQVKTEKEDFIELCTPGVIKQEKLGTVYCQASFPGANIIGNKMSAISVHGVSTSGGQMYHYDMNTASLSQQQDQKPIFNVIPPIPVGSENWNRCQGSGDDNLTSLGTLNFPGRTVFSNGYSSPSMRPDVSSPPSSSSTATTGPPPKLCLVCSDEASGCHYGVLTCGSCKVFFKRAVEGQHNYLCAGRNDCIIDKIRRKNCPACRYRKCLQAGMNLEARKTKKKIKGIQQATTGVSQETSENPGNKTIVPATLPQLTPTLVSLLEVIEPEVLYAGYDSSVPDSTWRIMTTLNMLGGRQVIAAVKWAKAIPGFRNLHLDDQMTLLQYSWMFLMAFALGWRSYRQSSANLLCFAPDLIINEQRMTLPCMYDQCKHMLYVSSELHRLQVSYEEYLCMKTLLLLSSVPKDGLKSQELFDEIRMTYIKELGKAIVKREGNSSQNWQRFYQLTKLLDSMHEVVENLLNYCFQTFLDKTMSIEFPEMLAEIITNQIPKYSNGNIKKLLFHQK
Chain of Lysosomal acid glucosylceramidase (Homo sapiens) (P04062 whole entry, looked up): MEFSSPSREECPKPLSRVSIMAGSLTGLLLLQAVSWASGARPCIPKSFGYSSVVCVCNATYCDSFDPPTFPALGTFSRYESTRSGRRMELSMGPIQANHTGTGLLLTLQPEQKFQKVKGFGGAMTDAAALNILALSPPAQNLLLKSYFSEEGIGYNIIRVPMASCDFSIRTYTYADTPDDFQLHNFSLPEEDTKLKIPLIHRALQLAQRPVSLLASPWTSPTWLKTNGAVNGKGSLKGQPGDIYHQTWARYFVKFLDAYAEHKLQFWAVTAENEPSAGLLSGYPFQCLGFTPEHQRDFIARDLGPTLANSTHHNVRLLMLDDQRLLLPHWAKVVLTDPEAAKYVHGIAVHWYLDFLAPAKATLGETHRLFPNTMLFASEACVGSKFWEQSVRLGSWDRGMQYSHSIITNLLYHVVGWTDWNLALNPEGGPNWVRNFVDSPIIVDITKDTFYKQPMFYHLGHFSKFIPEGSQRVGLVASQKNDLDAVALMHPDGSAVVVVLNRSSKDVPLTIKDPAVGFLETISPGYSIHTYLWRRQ
Chain of Cytochrome P450 2D6 (Homo sapiens) (P10635 whole entry, looked up): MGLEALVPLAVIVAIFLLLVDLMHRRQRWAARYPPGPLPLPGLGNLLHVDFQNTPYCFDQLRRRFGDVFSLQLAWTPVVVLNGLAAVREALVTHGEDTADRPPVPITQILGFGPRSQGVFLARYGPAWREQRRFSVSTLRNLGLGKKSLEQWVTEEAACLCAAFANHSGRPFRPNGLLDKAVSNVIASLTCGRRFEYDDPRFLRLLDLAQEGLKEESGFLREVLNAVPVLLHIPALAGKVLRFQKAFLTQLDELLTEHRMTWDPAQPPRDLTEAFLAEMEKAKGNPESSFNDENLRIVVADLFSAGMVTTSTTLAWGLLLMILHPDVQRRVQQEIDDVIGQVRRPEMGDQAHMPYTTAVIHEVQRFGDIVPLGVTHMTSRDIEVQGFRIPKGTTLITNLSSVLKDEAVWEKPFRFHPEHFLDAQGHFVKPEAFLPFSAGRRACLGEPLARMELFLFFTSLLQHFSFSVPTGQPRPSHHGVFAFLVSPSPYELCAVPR

SMILES | Potency [1] | activity change, negative = inhibition [2] | activity change, negative = inhibition [3] | activity, negative = inhibition [4] | Potency [5] | Potency [6] | Potency [7] | outcome [8] | Potency [9] | Potency [10] | Potency [11] | Potency [12]
O=C(c1csnn1)N1CCC[C@@]2(CCN(Cc3ccccc3)C2)C1 | > 11.4 µM | -14.5% | 1.87% | -1.23% | > 46 µM | inactive | inactive | inactive |  |  |  | 
COc1ccc(C(=O)N2CCC3(CCN(Cc4nccs4)CC3)CC2)cc1 | > 11.4 µM | -14.6% | -8.01% | -11.9% | > 46 µM | inactive | inactive | inactive | inactive |  |  | 
O=c1c(-c2cccc(F)c2)nc2cncnc2n1Cc1ccccc1 | > 11.4 µM | -7.86% | -7.28% | -8.08% | > 46 µM |  |  | inactive |  | > 9.22 µM | inactive | 
COc1ccc(NC(=O)N2CC3(CCN(C(=O)c4cccc(F)c4)CC3)C2)cc1 | > 11.4 µM | -7.57% | -1.23% | 0.388% | > 46 µM | inactive | inactive | inactive |  |  |  | 
COc1ccc(C(=O)N2CCC3(CCN(C(=O)Nc4ccccc4)CC3)CC2)cc1 | > 11.4 µM | 0.785% | 6.48% | -6.61% | > 46 µM | inactive | inactive | inactive |  |  |  | 
COc1ccc(C(=O)N2CCC[C@@]3(CCN(Cc4nccs4)C3)C2)cc1 | > 11.4 µM | -5.52% | -6.27% | -1.52% | > 46 µM | inactive | inactive | inactive |  |  |  | 
O=C(c1csnn1)N1CCC2(CCCN(c3ncccn3)C2)CC1 | > 11.4 µM | 5.51% | 2.44% | 1.38% | > 46 µM | inactive | inactive | inactive |  |  |  | 
COc1cccc(Cn2c(=O)c(-c3ccc(F)c(F)c3)nc3cncnc32)c1 | > 11.4 µM | -5.97% | -0.724% | 2.07% | > 46 µM |  | inactive | inactive |  | > 9.22 µM |  | 
COc1ccc(C(=O)N2CCC[C@@]3(CCN(C)C3)C2)cc1 | > 11.4 µM | 10.5% | -2.06% | 1.69% | > 46 µM | inactive | inactive | inactive |  |  |  | 
O=S(=O)(c1ccccc1)N1CCC2(CCCN(C(c3ccccc3)c3ccccc3)C2)CC1 | > 11.4 µM | -2.18% | -9.54% | -3.12% | > 46 µM | inactive | inactive | inactive | 2 µM (active) |  | inactive | 501 nM (active)
O=C(c1csnn1)N1CCC[C@@]2(CCN(c3ccccc3)C2)C1 | > 11.4 µM | -5.43% | -8.4% | -7.17% | > 46 µM | inactive | inactive | inactive |  |  |  | 
O=C(c1ccco1)N1CCC2(CC1)CN(c1ncccn1)C2 | > 11.4 µM | -3.83% | 0.563% | 2.05% | > 46 µM | inactive | inactive | inactive | inactive |  | 15.8 µM (active) | 
COc1ccc(C(=O)N2CCC[C@@]3(CCN(C(=O)Nc4cccc(F)c4)C3)C2)cc1 | > 11.4 µM | -10.8% | 2.1% | -4.78% | > 46 µM | inactive | inactive | inactive |  |  |  | 
Cc1nc2cnc(OCc3ccccc3)nc2n(CCC#N)c1=O | > 11.4 µM | 2.98% | -3.58% | -1.87% | > 46 µM | inactive |  | inactive |  | > 9.22 µM | inactive | 
O=C(c1cccc(F)c1)N1CCC2(CC1)CN(C(c1ccccc1)c1ccccc1)C2 | > 11.4 µM | 16.8% | -27.5% | -17.5% | > 46 µM | inactive | inactive | inactive |  |  |  | 
N#Cc1cccc(NC(=O)N2CCC3(CC2)CCN(C(=O)c2cnccn2)CC3)c1 | > 11.4 µM | -8.55% | -3% | 2.13% | > 46 µM | inactive | inactive | inactive |  |  |  | 
COc1ccc(-c2nc3cnc(OC)nc3n(Cc3cccc(OC)c3)c2=O)cc1 | > 11.4 µM | -4% | -10.2% | 27.2% | > 46 µM | inactive |  | inactive | 2.51 µM (active) | > 9.22 µM | inactive | 
